The sample as a whole holds a higher share of hits than the screen did.
12-LOX inh = ALOX12 (human) lipoxygenase inhibition | P18054 | Potency, µM (doses to about 108 µM), inactives show at the highest dose activity change, negative = inhibition, actives largely listed as inhibitors | 1.1% of 580,000 active | purified 12hLO, xylenol orange hydroperoxide absorbance; further: potency means the concentration at half of the fitted maximal effect
Target sequence (P18054 whole entry, looked up): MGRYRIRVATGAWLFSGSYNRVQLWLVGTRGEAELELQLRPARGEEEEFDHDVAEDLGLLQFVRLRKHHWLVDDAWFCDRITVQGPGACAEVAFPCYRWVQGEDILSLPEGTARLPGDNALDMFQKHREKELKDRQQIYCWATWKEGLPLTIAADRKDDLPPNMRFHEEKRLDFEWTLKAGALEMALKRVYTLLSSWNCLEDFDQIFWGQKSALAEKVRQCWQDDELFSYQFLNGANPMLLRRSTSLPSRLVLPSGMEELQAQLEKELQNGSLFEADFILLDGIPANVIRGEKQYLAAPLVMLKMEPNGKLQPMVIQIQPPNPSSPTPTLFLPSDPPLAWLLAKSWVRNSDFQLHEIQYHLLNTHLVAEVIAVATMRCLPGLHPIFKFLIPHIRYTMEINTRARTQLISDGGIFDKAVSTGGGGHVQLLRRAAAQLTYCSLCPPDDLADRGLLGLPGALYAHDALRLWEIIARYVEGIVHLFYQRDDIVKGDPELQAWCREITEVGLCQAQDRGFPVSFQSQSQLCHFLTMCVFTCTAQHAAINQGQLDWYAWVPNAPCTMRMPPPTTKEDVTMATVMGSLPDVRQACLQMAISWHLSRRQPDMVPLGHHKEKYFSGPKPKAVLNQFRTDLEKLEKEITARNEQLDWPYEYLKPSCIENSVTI
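Hydroperoxide product was detected by ferrous iron/xylenol orange as the 573 to 405 nm absorbance ratio. Arachidonic acid at 40 uM (final) was turned over for 30 min at room temperature by 150 nM human 12hLO, pH 7.0 Hepes buffer, after 15 min compound preincubation.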
HT1080 IDH1KD tx = kills HT-1080 cells with IDH1 knockdown. HT-1080 IDH1 knockdown viability, ATP luminescence, 48 h. Potency, µM (highest dose often 46.1 µM), without a hit: at the highest dose activity, negative = toxicity, actives largely listed as cytotoxic. 2% of 360,000 active. AID 686971;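 further: potency means the concentration at half of the fitted maximal effect; 0% = DMSO wells and -100% = cell-free medium wells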
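% activity derives from luminescence (CellTiter-Glo), normalised to DMSO and no-cell wells. HT-1080-IDH1KD cells, 750/well, had 48 h compound exposure at 37 °C.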
IL1B secr inh = inflammasome signaling inhibition, IL-1 beta readout. THP-1 LPS/ATP IL-1B secretion, AlphaLISA, 16 h; stronger effect = lower value. activity change, % at 57.5 µM. 4.7% of 360,000 active. AID 743279; in the data active means activity change below about -50%; inconclusive means mostly about -30% to -49%
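Secreted IL-1B measured by AlphaLISA bead assay after 16 h compound exposure of THP-1 cells; compounds (final up to 57.5 uM) added 1 h before LPS (250 ng/mL) and ATP (1.25 mM) stimulation; lower signal means less secretion.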
TDP1 cell noCPT = qHTS for Inhibitors of human tyrosyl-DNA phosphodiesterase 1 (TDP1): qHTS in cells in absence of CPT; 15% of 420,000 active; AID 686978, 2013; DT40 Tdp1-/- hTDP1 cells, no CPT, ATP luminescence, 48 h; Potency, µM (series often up to 46.2 µM), for the others: top-dose activity change, negative = growth inhibition, actives largely listed as inhibitors; further: potency means the concentration at half of the fitted maximal effect; nearly all actives have a fitted effect of over 55% in size
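DT40 Tdp1-/-;hTDP1 cells, no CPT (DMSO vehicle only), 400 cells/well; compounds pin-transferred; ≥48 hr, 37 °C; CellTiter-Glo 30 min RT dark, luminescence read.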
TDP1 cell CPT = growth inhibition of DT40 Tdp1-/-;hTDP1 cells with camptothecin (screen for TDP1 inhibitors) | chicken DT40 Tdp1-/-;hTDP1 cells + 20 nM CPT, ATP luminescence, 48 h | 12% of 420,000 active | Potency, µM (doses to about 46.2 µM), for inactives: top-dose activity change, negative = growth inhibition, usual class: inhibitors; further: potency means the concentration at half of the fitted maximal effect; nearly all actives have a fitted effect of over 55% in size
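Cell growth measured by CellTiter-Glo luminescence after a minimum 48 h, 37 C compound exposure with 20 nM CPT in Tdp1-knockout DT40 cells stably expressing hTDP1, seeded 400/well; qHTS titration format.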
HT1080-NT tox = kills 2HG-producing HT-1080-NT fibrosarcoma cells; Potency, µM (top dose mostly 46.1 µM), for the others: at the top dose activity, negative = less viability, actives largely listed as cytotoxic; HT-1080-NT fibrosarcoma viability, CellTiter-Glo ATP luminescence, 48 h; AID 686970; 1.6% of 360,000 active;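 further: NT is the 2HG producing partner of a matched IDH1 knockdown line; potency means the concentration at half of the fitted maximal effect; 0% = DMSO-treated cells and -100% = media-only wells without cells; nearly all actives have a fitted effect of over 55% in size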
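A 48-hour cytotoxicity screen used HT-1080-NT cells plated 2 hours before compound delivery. ATP-based CellTiter-Glo luminescence measured viability, normalized to DMSO and no-cell controls.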
Starred values were filed as active, the others as inactive; ? = inconclusive; . = no result shown; [ ] = another dose, or the depositor's remark. Unless noted, the call rests on the fitted dose curve; in most records, active means well fitted curve in the direction sought with a large enough effect; inconclusive means small, poorly fitted or top-dose-only effect, or another doubt; inactive means no such curve, though single readings can be large; an effect the other way counts as inactive or inconclusive. Unless noted, on the % scale 0 is the no-effect control and ±100 the full control effect.

SMILES | 12-LOX inh | HT1080 IDH1KD tx | IL1B secr inh | TDP1 cell noCPT | TDP1 cell CPT | HT1080-NT tox
CCNc1ccc(C(=O)OCC)cc1NC(=O)c1cccc(S(=O)(=O)N(C)c2ccccc2)c1 | -3% | 14% | 2 | 4.6µM* | 16µM* | 14%
N#C/C(=C\c1ccco1)C(=O)NC1CCCC1 | 40µM* | . | . | . | . | .
COc1ccc(Cc2nc3ccc(C(=O)NC4CCOC4)cc3o2)cc1OC (stereo not given) | -3% | -9% | 2 | ? | 12µM* | -1%
COc1cccc(NS(=O)(=O)c2ccc(-c3cc(C)no3)s2)c1 | ? | . | . | 23µM* | ? | .
CC1(OC(=O)CCc2ccccc2)C(=O)C=C2C=C(c3ccc(C#N)cc3)N(Cc3ccco3)C=C2C1=O (stereo not given) | ? | 11% | 15 | ? | ? | 7%
CC(=O)c1ccc(-c2cnc3c(NC=O)cc(-c4cccc(C(=O)N(C)C)c4)cn23)cc1 | -5% | ? | 9 | 7.3µM* | 5.2µM* | ?
CSc1ccccc1C(=O)Nc1cccc(C)c1C | 0% | . | . | . | . | .
CCCCN(C)CCNC(=O)C1CCN(c2nc3ccc(CC)cc3s2)CC1 | -17% | . | . | 23µM* | 21µM* | .
Cc1ccc(Sc2ccc(/C=C3/C(=O)NN(c4ccccc4)C3=O)o2)cc1 | ? | 1% | -24 | 16µM* | ? | 0%
COC(=O)c1ccc(NC(=O)Cc2ccc(F)cc2)cc1 | 81% | -5% | -1 | ? | ? | -15%
Cc1cccc(C(=O)NC(NC(C)C)C(Cl)(Cl)Cl)c1 (stereo not given) | 0% | . | . | . | . | .
O=C(Nc1ccc(Br)cc1)c1csc(-c2ccncc2)n1 | -3% | -6% | -13 | ? | -30% | -15%
O=C(CN1CCC(c2nc3ccccc3s2)CC1)NCc1cccs1 | 14% | ? | -22 | 18µM* | ? | 10µM*
COc1ccc2[nH]cc(CCNc3ccnc(-c4cccc(NS(C)(=O)=O)c4)n3)c2c1 | 40µM* | . | . | 10µM* | ? | .
Oc1ccccc1N=Nc1ccccc1O | ? | ? | 128 | 4.6µM* | 4.6µM* | ?
Cc1cnc(-c2ccccc2)n1C1CCCN(C(=O)C(C)C)C1 (stereo not given) | 43% | . | . | . | . | .
CCN1CCN(C(=O)c2ccc3c(c2)N(Cc2cc(C)ccc2C)C(=O)c2ccccc2S3=O)CC1 (stereo not given) | -5% | . | . | 16µM* | 18µM* | .
Cc1ccc(C)c(CNC(=O)c2ccc3c(c2)nc2n3CCCCC2)c1 | 2% | . | . | 18µM* | ? | .
Cc1cc(C)cc(NC(=O)N2CCCC(Cn3c(C4CC4)nc4cccnc43)C2)c1 (stereo not given) | 10% | . | . | . | . | .
Cc1ccc(NC(=O)c2cccc(N(C)C)c2)c(C)c1 | 3% | . | . | . | . | .
C[C@H]1CCCCO[C@H](CN(C)CC2CCCCC2)[C@@H](C)CN([C@@H](C)CO)C(=O)c2cc(NS(=O)(=O)c3ccccc3)ccc2O1 | 7% | ? | ? | -4% | ? | ?
CCCCc1ccc(NC(=O)N[C@H](C(=O)O)C(C)C)cc1 | 426% | 7% | 19 | 7.3µM* | 16µM* | 5%
O=C(CN1CCOCC1)Nc1ccc(NC(=O)c2nc(-c3ccccc3)n(-c3ccccc3)n2)cc1 | 9% | . | . | . | . | .
CNc1nc(-c2ccccc2C)nc2ccccc12 | 40µM* | . | . | -20% | ? | .
COc1cccc(OC)c1C(=O)Oc1ccc2c(c1)O/C(=C\c1ccc(C(C)C)cc1)C2=O | 48% | . | . | . | . | .
SMILES | 12-LOX inh | HT1080 IDH1KD tx | IL1B secr inh | TDP1 cell noCPT | TDP1 cell CPT | HT1080-NT tox
O=C(Nc1cccc(C(=O)N2CCCc3ccccc32)c1)c1ccccc1 | 0% | 23µM* | 6 | 21µM* | ? | ?
CCCNC(=O)c1ccc2c(c1)N=C(CCC)c1ccccc1S2 | -20% | . | . | 0.73µM* | 1.2µM* | .
CSc1nc(N)c(C(=O)Nc2ccc([N+](=O)[O-])cc2)s1 | 8% | 21% | -75* | ? | -9% | 12%
Cc1ccc(CNC(=O)CSc2nnc(CNC(=O)c3ccccc3)o2)cc1 | 6% | 0% | -73* | 1% | -1% | 0%
CCCC1Cc2c(sc3nc(SCC(=O)c4ccc(F)cc4)nc(N)c23)CO1 (stereo not given) | -4% | . | . | . | . | .
O=C(OCn1ncc(Cl)c(Cl)c1=O)c1cccc(C(F)(F)F)c1 | . | 21µM* | -101* | 3.3µM* | ? | ?
Cc1ccc(C(=O)N2CCNC(=O)C2Cc2ccccc2)c(F)c1 (stereo not given) | 3% | . | . | . | . | .
CCOC(=O)c1c(C)oc2ccc(O)c(CN(C)C)c12 | ? | -1% | -23 | ? | -20% | -1%
COc1ccc(OC)c(C2=NOC(C(=O)NCc3cccs3)C2)c1 (stereo not given) | -2% | ? | 39 | 7.3µM* | ? | -30%
Cc1ccc(CN2CCC(N3CCCC(C(=O)NCCc4ccccc4)C3)CC2)o1 (stereo not given) | 1% | . | . | . | . | .
COc1ccc(C)cc1S(=O)(=O)N(C)CC(=O)Nc1ccc2c(c1)OCO2 | 4% | -22% | -6 | -21% | 4% | -18%
CC(Sc1nc(Cl)nc2nc[nH]c12)C(=O)N1CCN(c2cccc(Cl)c2)CC1 (stereo not given) | -46% | . | . | . | . | .
COc1ccccc1-c1cncnc1Nc1ccccc1 | 40µM* | . | . | -5% | ? | .
COC(=O)C1=C(C)N=C2SCCC(=O)N2C1c1ccc(OCc2ccccc2)c(OC)c1 (stereo not given) | -25% | . | . | ? | ? | .
C=C(C)C1CCC(C)=C1COC(=O)Nc1ccccc1 (stereo not given) | -9% | 3% | -62* | ? | ? | 14%
COc1ccc(Cc2nc3ccc(C(=O)NCc4cccc(C)n4)cc3o2)cc1OC | 22% | 1% | ? | ? | 18µM* | 2%
COc1ccc(Cl)cc1NC(=O)CCC1CCCN(C(=O)c2ccoc2C)C1 (stereo not given) | 19% | . | . | . | . | .
CCOC(=O)c1csc(C)c1-c1ccccc1 | 3% | . | . | . | . | .

High-throughput results as filed in PubChem.
